Data reported in PubChem BioAssay (NCATS).
Records with an inconclusive call do not appear. Unmarked numbers belong to inactive results. Calls follow the shape of the dose curve; as a rule, active = well fitted cell-killing curve with a large enough effect; inconclusive = small, poorly fitted or top-dose-only effect, or effect the other way; inactive = flat fitted curve, though single readings scatter.

System: PA-1
Experiment: Primary qHTS to identify gynecologic anti-cancer compounds using libraries of approved drugs and bioactive compounds (AID 1345084); also: nearly all actives have a fitted effect of over 55% in size
Details: Gynecologic cancer cell panel viability, ATPlite luminescence, 48 h; series mostly up to 57.5 µM; activity change, negative = cytotoxicity: at the top concentration
Outline: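 Five-point cytotoxicity, 48 h drug exposure at 37 C, 5% CO2, on cells seeded 16 h beforehand. ATP content read by ATPlite luminescence.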
% is scaled to controls: 0 for no effect and ±100 for the full control effect.

Row | SMILES | activity change, negative = cytotoxicity
1 | CCCC1=CC2=C(CO1)C(=O)C(C)(O)C(OC(=O)c1c(C)cc(OC)cc1O)C2 (centres undefined) | 9.45% [at 25.3 µM]
2 | CCOc1ccc(-c2nn3ncccc3c2-c2ccc(S(C)(=O)=O)cc2)cc1 | 8.9%
3 | CC1(C)[C@H]2C[C@H](C/C=C\CCCC(=O)O)[C@@H](NC(=O)c3csc4ccc(O)cc34)[C@@H]1C2 | -0.0009%
4 | O=C(Cc1ccc(Cl)cc1)Nc1cnccc1C(=O)O | 2.38%
5 | C[C@@H]1O[C@@H](O[C@H]2[C@H](Oc3cc(O)c(C(=O)CCc4ccc(O)cc4)c(O)c3)O[C@H](CO)[C@@H](O)[C@@H]2O)[C@H](O)[C@H](O)[C@H]1O | 29.2%
6 | O=C1C(Cl)=C(N2CCOCC2)C(=O)N1c1ccc(Cl)c(Cl)c1 | 3.89% [at 25.3 µM]
7 | C[C@@H]1O[C@@H](OC2C(O[C@H]3[C@H](O[C@H]4CC[C@@]5(C)C(CC[C@]6(C)C5CC=C5C7CC(C)(C)CC(O)[C@]7(C)CC[C@]56C)C4(C)C)O[C@H](C(=O)O)[C@@H](O)[C@@H]3O)OC(CO)C(O)C2O)[C@H](O)[C@H](O)[C@H]1O (some centres undefined) | 0.277% [at 11.6 µM]
8 | CCC(C)/C=C(C)/C=C/C1=CC2=C(Cl)C(=O)C(C)(OC(C)=O)C(=O)C2=CN1C(CC(=O)O)C(=O)O (centres undefined) | 16.6% [at 25.3 µM]
9 | C/C=C(\C)C(=O)OC[C@H]1O[C@@H](O[C@H]2[C@@H](O[C@H]3O[C@H](COC(=O)/C(C)=C/C)[C@@H](O)[C@H](O)[C@H]3O[C@@H]3O[C@H](CO)[C@@H](O)[C@H](OC(=O)/C(C)=C/C)[C@H]3O)O[C@H](COC(=O)/C(C)=C/C)[C@@H](O)[C@@H]2O)[C@H](O)[C@@H](O)[C@@H]1O | -18.4% [at 11.6 µM]
10 | COc1cc(C)c(C(=O)O[C@@H]2[C@H](O)[C@@H](CO)O[C@H]2n2ccc(=O)[nH]c2=O)c(OC)c1 | 15.2% [at 25.3 µM]
11 | C=C[C@H]1[C@H](O[C@@H]2O[C@H](CO)[C@@H](O)[C@H](O)[C@H]2O)OC=C(C(=O)OC)[C@H]1CCO | -2.36% [at 38.5 µM]
12 | COc1cc(CCCO)ccc1O[C@@H]1O[C@H](CO)[C@@H](O)[C@H](O)[C@H]1O | 23.7% [at 38.5 µM]
13 | CC[C@H](C)[C@H](NC(=O)[C@H](Cc1ccc(O)cc1)NC(=O)[C@@H](N)C(C)C)C(=O)N[C@@H](Cc1cnc[nH]1)C(=O)N1CCC[C@H]1C(=O)N[C@@H](Cc1ccccc1)C(=O)O | 4.28% [at 6.55 µM]
14 | CC(C)(O)C(O)C(=O)OCc1ccc(O[C@@H]2O[C@H](CO)[C@@H](O)[C@H](O)[C@H]2O)cc1 (some centres undefined) | 2.12% [at 25.3 µM]
15 | C=Cc1ccc(O[C@@H]2O[C@H](CO[C@@H]3O[C@@H](C)[C@H](O)[C@@H](O)[C@H]3O)[C@@H](O)[C@H](O)[C@H]2O)cc1 | 33.7% [at 25.3 µM]
16 | COc1ccc(-n2c(SCC#N)nc3sc4c(c3c2=O)CCCC4)cc1 | 9.4%
17 | O=C(CC1CC(c2ccc(F)cc2F)=NO1)N1CCOCC1 (centres undefined) | -3.29%
18 | CC(C)=C1CC2[C@](C)(CC[C@@H](OC(=O)C3(C)OC3C)[C@@]2(C)O)CC1=O (some centres undefined) | -3.57% [at 38.5 µM]
19 | COc1cc(/C=C/C(=O)O[C@H]2[C@H](O)[C@@H](CO)O[C@@]2(CO)O[C@H]2O[C@H](CO)[C@@H](O)[C@H](O)[C@H]2O)cc(OC)c1O | 9.19% [at 25.3 µM]
20 | CC(=O)OC(C)(C)/C=C/C(=O)[C@](C)(O)C1[C@H](O)C[C@@]2(C)[C@@H]3CC=C4[C@@H](C[C@H](O[C@@H]5O[C@H](CO)[C@@H](O)[C@H](O)[C@H]5O)C(=O)C4(C)C)[C@]3(C)C(=O)C[C@]12C (some centres undefined) | -2.26% [at 25.3 µM]

Row | SMILES | activity change, negative = cytotoxicity
21 | CC(C)C(NC(=O)c1ccc(O)cc1)C(=O)N1CCCC1C(=O)Nc1c(O)cccc1C(=O)O (centres undefined) | 2.15% [at 25.3 µM]
22 | O=C(OC[C@H]1O[C@@H](Oc2ccccc2COC(=O)C2(O)C=CCCC2O)[C@H](O)[C@@H](O)[C@@H]1O)c1ccccc1 (some centres undefined) | 22.3% [at 25.3 µM]
23 | COc1cc(/C=C/C(=O)O)ccc1O[C@@H]1O[C@H](CO)[C@@H](O)[C@H](O)[C@H]1O[C@@H]1OC[C@](O)(CO)[C@H]1O | 4.67% [at 25.3 µM]
24 | CC1C(O)C(O)C2C(C(=O)OCCc3ccc(O)cc3)=COC(O[C@@H]3O[C@H](CO)[C@@H](O)[C@H](O)[C@H]3O)C12 (some centres undefined) | -1.53% [at 25.3 µM]
25 | CC1OC(OC2C(OC(=O)[C@]34CCC(C)(C)C[C@H]3C3=CCC5[C@@]6(C)CC[C@H](OC7OC(C(=O)O)C(O)C(O)C7O)C(C)(C)C6CC[C@@]5(C)[C@]3(C)CC4O)OC(CO)C2O)C(O)C(O)C1OC1OCC(O)C(O)C1O (some centres undefined) | 30.3% [at 11.6 µM]
26 | O=C(/C=C/c1ccccc1)O[C@@H]1[C@@H](CO)O[C@@](CO)(O[C@H]2O[C@H](CO)[C@@H](O)[C@H](O)[C@H]2O)[C@H]1O | 9.55% [at 25.3 µM]
27 | COc1cc(C(=O)OCC2=CCC3C(C(=O)O)=COC(O[C@@H]4O[C@H](CO)[C@@H](O)[C@H](O)[C@H]4O)C23)ccc1O (some centres undefined) | -2.45% [at 25.3 µM]
28 | COc1cc2c(cc1OC)N1C(=O)C[C@@]34C=CC[N@+]5([O-])CC[C@H]2[C@H](CC3)[C@@]145 | 5.53% [at 38.5 µM]
29 | COc1cc(C(CO)CO[C@@H]2O[C@H](CO)[C@@H](O)[C@H](O)[C@H]2O)ccc1O (some centres undefined) | 13% [at 38.5 µM]
30 | CC(=O)NC(C(=O)OC1CCC(C)(C)C2CC=C3C(=O)OCC3C12C)C(C)C (centres undefined) | 3.33% [at 38.5 µM]
31 | COc1ccc(/C=C/C(N)=O)cc1OC | -3.71%
32 | Cc1oc(S(=O)(=O)N2CCCCC2)cc1NC(=O)Nc1ccccc1 | 21.3%
33 | CC(=O)[C@@H]1C[C@H](C(C)(C)O[C@@H]2O[C@H](CO)[C@@H](O)[C@H](O)[C@H]2O)CC[C@@]2(CO)OC(=O)C[C@@H]12 | 14.7% [at 25.3 µM]
34 | O=C(O)c1cc(C(F)(F)F)ccc1N1CC[C@H](OCc2ccccn2)C1 | 16.9%
35 | C=C1CCC2C(C)(C(=O)O)CCCC2(C)C1CC/C(C)=C\CO (centres undefined) | 27.5% [at 38.5 µM]
36 | CC(C)c1ccc2c(c1)C(O)CC1C(C)(C(=O)O)CCCC21C (centres undefined) | -1.68% [at 38.5 µM]
37 | O=C(O)CC1CCC(c2ccc(-c3ccc(Nc4ccc(C(F)(F)F)nc4)cn3)cc2)CC1 (centres undefined) | 7.72%
38 | COCC1OC(OC(C)(C)C2CCC3(C)C=C(C4CCC5C4(C)CC(O)C4OC(C(C)(C)O)CCC45C)CCC3O2)C(NC(C)=O)C(O)C1O (centres undefined) | 11.7% [at 25.3 µM]
39 | CC(C)CC(=O)OC[C@@]1(O)C[C@@]23CC[C@H]4[C@@](C)(CCC[C@@]4(C)C(=O)O)[C@@H]2CC[C@@H]1C3 | 5.72% [at 25.3 µM]
